Eight molecules from PubChem BioAssay (Tox21) can be followed below.

Values without a mark were called inactive. Records with an inconclusive call do not appear. Calls of active or inactive are those of the source. Unless noted, calls follow the shape of the dose curve; as a rule, active = well fitted curve in the direction sought with a large enough effect in the repeat runs; inconclusive = weak or mixed curves; inactive = no such curve, though single readings can be large; an effect the other way counts as inactive or inconclusive.

Assay [1] in a line: A CellTox Green Cytotoxicity Assay to monitor cytotoxicity in HEK293 cells - 32 hour (AID 1224881). Also: nearly all actives have a fitted effect of over 40% in size. In outline:
(§1)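 Tox21 screen in HEK293: membrane-impermeant cyanine dye fluoresces on binding dead-cell DNA; compound pinned 5 h post-seeding, plates held at 37 C, signal read repeatedly through 40 h.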

Assay [2] can be described thus: A CellTox Green Cytotoxicity Assay to monitor cytotoxicity in HepG2 cells - 0 hour (AID 1224882). Also: nearly all actives have a fitted effect of over 35% in size. Summed up:
(§2)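 Measurements at 0, 8, 16, 24, 32 and 40 h of treatment captured CellTox Green fluorescence in HepG2 cells that had been co-plated with reagent and preincubated 5 h at 37 C/5% CO2.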

The nature of assay [3]: A CellTox Green Cytotoxicity Assay to monitor cytotoxicity in HepG2 cells - 32 hour (AID 1224883). Also: nearly all actives have a fitted effect of over 50% in size. In outline:
as §2

A short description of assay [4]: A CellTox Green Cytotoxicity Assay to monitor cytotoxicity in HEK293 cells - 8 hour (AID 1224884). Also: nearly all actives have a fitted effect of over 35% in size. In outline: as §1
Assay [5] in a line: qHTS RealTime-Glo MT Cell Viability Assay in HepG2 cells - 16 hour (AID 1224885). Also: nearly all actives have a fitted effect of over 50% in size. In outline: (§3)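 HepG2 cells (600/well) were dispensed with RealTime-Glo reagents, incubated 5 h at 37 °C, then treated with compounds in DMSO for up to 40 h. Nonlytic NanoLuc luminescence reflecting viable cells was read at each stated time point.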
The nature of assay [6]: qHTS RealTime-Glo MT Cell Viability Assay in HEK293 cells - 24 hour (AID 1224886). Also: top concentration of the series differs between compounds; nearly all actives have a fitted effect of over 50% in size. In outline: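 HEK293 cells seeded with NanoLuc/prosubstrate reagent, rested 5 h at 37 C, then dosed and kept at 37 C up to 40 h. Nonlytic real-time luminescence from viable cells read at 0, 8, 16, 24, 32 and 40 h.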
Assay [7] can be described thus: qHTS RealTime-Glo MT Cell Viability Assay in HEK293 cells - 8 hour (AID 1224887). Also: top concentration of the series differs between compounds; nearly all actives have a fitted effect of over 50% in size. Summed up:
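HEK293 + NanoLuc + prosubstrate, 600 cells/well; 5 h, 37 C/5% CO2; compound 23 nL in DMSO by pintool; 37 C; luminescence read at 0, 8, 16, 24, 32 and 40 h time points.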

Assay [8] can be described thus: A CellTox Green Cytotoxicity Assay to monitor cytotoxicity in HEK293 cells - 16 hour (AID 1224888). Also: nearly all actives have a fitted effect of over 35% in size. Summed up: as §1
Assay [9] is described as follows: qHTS RealTime-Glo MT Cell Viability Assay in HepG2 cells - 0 hour (AID 1224889). Also: nearly all actives have a fitted effect of over 50% in size. In outline: as §3
A short description of assay [10]: A CellTox Green Cytotoxicity Assay to monitor cytotoxicity in HepG2 cells - 8 hour (AID 1224890). Also: nearly all actives have a fitted effect of over 45% in size. In outline:
as §2

Assay [11] can be described thus: qHTS assay to identify small molecule antagonists of the androgen receptor (AR) signaling pathway using the MDA cell line in the presence of 0.5 nM R1881 - cell viability counter screen (AID 1259242). Also: nearly all actives have a fitted effect of over 45% in size. Summed up: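 Concentration-response screen of compounds for toxicity in MDA-kb2 reporter cells: 16 hr at 37C with 0.5 nM R1881, endpoint live-cell protease fluorescence measured in the reporter wells.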

Assay [12] deals with Estrogen receptor (Homo sapiens) (UniProt P03372). The assay is described as follows: qHTS assay to identify small molecule antagonists of the estrogen receptor alpha (ER-alpha) signaling pathway using the BG1 cell line in the presence of 0.1 nM 17-beta-estradiol (AID 1259244). Also: nearly all actives have a fitted effect of over 50% in size. Summed up:
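Compounds were tested against 0.1 nM (final) 17beta-estradiol in VM7Luc4E2 cells, which express full-length ER-alpha and an ERE-luciferase reporter; luminescence was recorded following 22 h exposure.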

The nature of assay [13]: qHTS assay to identify small molecule HDAC inhibitors (AID 1259364).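 Also: wild-type HCT-116 cells with endogenous class I/II HDAC activity; top concentration of the series differs between compounds; nearly all actives have a fitted effect of over 45% in size.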 Summed up:
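Screening used wild-type human colon HCT-116 cells incubated overnight, dosed with compounds for 2 hours, and assayed with a homogeneous luminogenic HDAC I/II reagent for 30 minutes at room temperature.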

Assay [14] is described as follows: qHTS assay to identify small molecule HDAC inhibitors - cell viability counter screen (AID 1259365). In outline:
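After overnight seeding at 1,500 cells per well, wild-type HCT-116 cultures took up compounds in DMSO for 2hr at 37 C. Viable cell content came from luminescence with CellTiter-Glo.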

The nature of assay [15]: qHTS assay to identify small molecule agonists of the sonic hedgehog signaling (Shh) pathway - cell viability counter screen (AID 1259366). Also: nearly all actives have a fitted effect of over 50% in size. In outline:
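Same-well cytotoxicity read. Gli1-Luc reporter 3T3 cells; compounds 24hr, 37C/5% CO2; CellTiter-Fluor fluorescence.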

Assay [16] is described as follows: qHTS assay to identify small molecule antagonists of the sonic hedgehog signaling (Shh) pathway - cell viability counter screen (AID 1259367). Also: nearly all actives have a fitted effect of over 55% in size. Summed up:
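Tox21 library chemicals were tested on a Gli1-Luc NIH/3T3 clone (2,000 cells/well) stimulated by conditioned medium; viability was quantified as fluorescence from CellTiter-Fluor reagent added at 23 hr.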

Assay [17] in a line: qHTS assay to identify small molecule agonists of the sonic hedgehog signaling (Shh) pathway (AID 1259368; calls by dose curve;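 also: NIH/3T3-derived 3T3Gli1-Luc cells carrying a stable Gli1-driven firefly luciferase reporter; series mostly up to about 92 µM; nearly all actives have a fitted effect of over 15% in size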). In outline: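 Hedgehog pathway agonism scored by increased firefly luciferase luminescence in 3T3Gli1-Luc cells treated 24 hr at 37 C; detection used a 30 min room-temperature reagent incubation.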
Assay [18] can be described thus: qHTS assay to identify small molecule antagonists of the estrogen receptor alpha (ER-alpha) signaling pathway using the BG1 cell line in the presence of 0.1 nM 17-beta-estradiol - cell viability counter screen (AID 1259241). Also: nearly all actives have a fitted effect of over 40% in size. In outline:
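Estradiol-stimulated (0.1 nM) VM7Luc4E2 cells exposed to compounds 22 hr; viability measured by fluorescence of cleaved CellTiter-Fluor substrate after 30 min.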

Assay [19] addresses Androgen receptor (Homo sapiens) (UniProt P10275). In words: qHTS assay to identify small molecule antagonists of the androgen receptor (AR) signaling pathway using the MDA cell line in the presence of 0.5 nM R1881 (AID 1259243). Also: nearly all actives have a fitted effect of over 50% in size. Also: potency is read from the fitted curve at half-maximal effect. Summed up: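 With R1881 held at 0.5 nM (final), compound effects on MMTV-luciferase expression in MDA-kb2 cells were scored by luminescence after a 16 hr, 37C incubation.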
% is scaled to controls: 0 for no effect and ±100 for the full control effect.

Chain of Estrogen receptor (Homo sapiens) (P03372 whole entry, looked up): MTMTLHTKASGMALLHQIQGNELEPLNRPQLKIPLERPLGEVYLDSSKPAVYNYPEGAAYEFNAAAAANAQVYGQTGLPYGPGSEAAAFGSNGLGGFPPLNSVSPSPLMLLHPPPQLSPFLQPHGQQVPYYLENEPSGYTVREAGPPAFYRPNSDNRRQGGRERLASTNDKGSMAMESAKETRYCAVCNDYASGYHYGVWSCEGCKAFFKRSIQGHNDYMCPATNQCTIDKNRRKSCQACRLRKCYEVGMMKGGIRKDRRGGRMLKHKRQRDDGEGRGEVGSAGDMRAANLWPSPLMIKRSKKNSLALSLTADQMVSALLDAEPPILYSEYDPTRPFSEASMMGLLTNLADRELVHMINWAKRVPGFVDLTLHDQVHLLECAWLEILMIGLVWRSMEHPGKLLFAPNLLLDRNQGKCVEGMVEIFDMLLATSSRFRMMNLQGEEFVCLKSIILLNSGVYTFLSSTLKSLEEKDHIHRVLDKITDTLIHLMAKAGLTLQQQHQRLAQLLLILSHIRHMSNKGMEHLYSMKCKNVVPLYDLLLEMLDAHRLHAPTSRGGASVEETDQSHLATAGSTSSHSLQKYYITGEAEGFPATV
Chain of Androgen receptor (Homo sapiens) (P10275 whole entry, looked up): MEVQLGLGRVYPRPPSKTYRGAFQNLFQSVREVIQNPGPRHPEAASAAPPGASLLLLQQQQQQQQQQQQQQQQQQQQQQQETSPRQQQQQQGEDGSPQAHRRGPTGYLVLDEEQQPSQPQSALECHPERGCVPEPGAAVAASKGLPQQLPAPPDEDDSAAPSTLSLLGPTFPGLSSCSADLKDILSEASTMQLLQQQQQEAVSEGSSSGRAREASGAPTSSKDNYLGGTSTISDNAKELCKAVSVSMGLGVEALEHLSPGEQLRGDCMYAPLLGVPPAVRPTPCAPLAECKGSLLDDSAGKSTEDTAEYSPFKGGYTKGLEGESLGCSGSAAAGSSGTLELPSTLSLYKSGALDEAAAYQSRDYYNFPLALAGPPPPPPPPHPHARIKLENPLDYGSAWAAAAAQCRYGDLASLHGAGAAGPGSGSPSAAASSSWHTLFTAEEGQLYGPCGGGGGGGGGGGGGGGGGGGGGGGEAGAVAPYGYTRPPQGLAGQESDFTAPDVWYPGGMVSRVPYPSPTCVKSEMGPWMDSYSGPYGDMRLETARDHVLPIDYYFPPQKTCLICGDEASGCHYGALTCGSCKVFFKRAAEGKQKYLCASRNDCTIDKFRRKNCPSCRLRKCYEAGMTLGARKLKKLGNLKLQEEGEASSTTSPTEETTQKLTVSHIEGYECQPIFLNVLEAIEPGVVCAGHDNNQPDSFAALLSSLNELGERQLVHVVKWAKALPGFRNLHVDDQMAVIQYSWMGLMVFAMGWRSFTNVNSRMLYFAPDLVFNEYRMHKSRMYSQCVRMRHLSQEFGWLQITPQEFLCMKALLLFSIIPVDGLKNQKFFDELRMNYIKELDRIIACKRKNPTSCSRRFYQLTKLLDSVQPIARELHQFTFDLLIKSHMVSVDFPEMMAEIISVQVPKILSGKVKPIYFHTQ

In the case of `CCN[C@H]1C[C@H](C)S(=O)(=O)c2sc(S(N)(=O)=O)cc21`, the result in [1], in assay [4], in assay [5], in assay [8], in assay [10] and in [11] was inactive. The result in assay [12], in [14] and in assay [17] was inactive. For the same molecule, the Potency entry in assay [2], in assay [3], in assay [6], in [7], in assay [9] and in assay [13] was “inactive” in each case. The Potency result in assay [15] and in assay [16] was “inactive” in each case.
In the case of `O=S(=O)(O)c1cccc2ccccc12`, the outcome in assay [1], in [4], in assay [5], in [8], in assay [10] and in [11] was inactive. For the same molecule, the result in assay [14] and in assay [17] was inactive. Moreover, the Potency result in assay [2], in assay [3], in assay [6], in [7], in assay [9] and in [13] was “inactive” in each case. Besides, the Potency result in assay [15] is “inactive”.
With `CCN[C@@H]1C[C@H](N)[C@@H](OC2OC(CN)=CCC2N)[C@H](O)[C@H]1O[C@H]1OC[C@](C)(O)[C@H](NC)[C@H]1O` (stereo partly specified), the cytotoxicity increase in [1] was 8.84% [at 0.29 µM]; in [3] it was -3.76% [at 0.29 µM]; in assay [4], -0.876% [at 0.29 µM]; in assay [10], 3.81% [at 0.29 µM]. For the same molecule, the cytotoxicity in assay [2] was 3.46% [at 0.29 µM]. Moreover, in [5], the activity change, negative = cytotoxic was 0.169% [at 0.29 µM]. Moreover, the activity change, negative = cytotoxicity in assay [6] was 3.34% [at 0.29 µM]; in assay [7] it was 0.47% [at 0.29 µM]; in [9], 0.414% [at 0.29 µM]; in assay [14], 1.54% [at 0.349 µM]. Also, the activity change was 1.26% [at 0.29 µM] in assay [8] and 0.0974% [at 0.349 µM] in assay [17]. For the same molecule, the results for the viability change, negative = cytotoxic in assay [11], in [15] and in assay [16] were 0.329% [at 0.349 µM], -1.56% [at 0.349 µM] and 0.171% [at 0.349 µM], respectively. Moreover, in [13], the activity change, negative = inhibition was 3.34% [at 0.349 µM].
Consider `CC(N)C12CC3CC(CC(C3)C1)C2` (stereo unspecified), for which the molecule was classed as inactive in [1], in assay [4], in assay [5], in [8], in [10] and in assay [18]. The result in assay [11], in assay [12], in [14] and in assay [17] was inactive. Also, the Potency result in assay [2], in assay [3], in [6], in assay [7], in assay [13] and in assay [15] was “inactive” in each case. The Potency result in assay [16] was “inactive”.
Take `CC1(C)[C@@H]2CC[C@@]1(C)[C@H](O)C2`: the outcome in assay [1], in [4], in assay [5], in assay [8], in [10] and in [18] was inactive. Moreover, the outcome in assay [11] and in [17] was inactive. The Potency result in assay [2], in [3], in assay [6], in assay [7], in [9] and in [13] was “inactive” in each case. In addition, in assay [15], the Potency result is “inactive”.
Turning to `O=C(O)CNC(=O)c1ccccc1`, the molecule was called inactive in [1], in assay [4], in [5], in assay [8], in assay [10] and in [11]. The result in assay [14] and in assay [17] was inactive. In addition, the Potency result in assay [2], in assay [3], in assay [6], in assay [7], in [9] and in assay [13] was “inactive” throughout. The Potency result in assay [15] and in assay [16] was “inactive” in each case.
In the case of `CCOC(=O)COc1cc(-n2ncc(C(F)(F)F)c(C)c2=O)c(F)cc1Cl`, the call in [1], in assay [4], in [5], in [8], in assay [10] and in assay [11] was inactive. The result in assay [12], in assay [14] and in assay [17] was inactive. Moreover, the Potency entry in [2], in assay [3], in [6], in assay [7], in [9] and in assay [19] was “inactive” throughout. The Potency result in [13], in assay [15] and in assay [16] was “inactive” throughout.
Take `Cc1ccc(-c2ccccc2C#N)cc1`: the molecule was called inactive in assay [1], in [4], in assay [5], in assay [8], in assay [10] and in [11]. Further, the result in assay [12], in [14] and in assay [17] was inactive. Also, the Potency entry in [2], in [3], in assay [6], in assay [7], in assay [9] and in [13] was “inactive” each time. Also, in [15], the Potency result is “inactive”. In assay [19], the Potency was 11.9 µM (active).
